Bioassay records (PubChem)
Only some compounds are listed: those with a hit (about 13% of all), similar ones and a draw of the others.
USP10 block – inhibitors of human USP10 deubiquitinase | Q14694 | purified USP10, Ub-rhodamine fluorescence, 60 min | inhibition, % at 20 µM | hit rate 1.1% among 47,000
USP30 block – inhibitors of human USP30 deubiquitinase; hit rate 5.3% among 47,000; purified USP30, Ub-rhodamine cleavage fluorescence; Q70CQ3; inhibition, % at 25 µM
Target sequence (Q70CQ3 whole entry, looked up): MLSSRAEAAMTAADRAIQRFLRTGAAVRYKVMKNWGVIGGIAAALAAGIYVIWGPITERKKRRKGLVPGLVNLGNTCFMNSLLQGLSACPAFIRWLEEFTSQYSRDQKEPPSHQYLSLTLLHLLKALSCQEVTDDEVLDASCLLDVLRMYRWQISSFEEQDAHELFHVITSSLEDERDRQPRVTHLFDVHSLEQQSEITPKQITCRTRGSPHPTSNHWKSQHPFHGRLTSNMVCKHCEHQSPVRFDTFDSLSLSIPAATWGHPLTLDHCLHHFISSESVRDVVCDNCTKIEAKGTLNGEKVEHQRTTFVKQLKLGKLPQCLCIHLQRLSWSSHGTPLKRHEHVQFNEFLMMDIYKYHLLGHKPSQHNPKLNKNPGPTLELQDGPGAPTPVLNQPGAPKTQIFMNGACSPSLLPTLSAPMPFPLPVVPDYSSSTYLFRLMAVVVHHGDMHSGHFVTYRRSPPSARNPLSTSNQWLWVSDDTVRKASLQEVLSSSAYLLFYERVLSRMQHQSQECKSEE
USP28 inh – human USP28 deubiquitinase inhibition | purified USP28, Ub-rhodamine cleavage fluorescence, 30 min | AID 1645857 | inhibition, % at 25 µM | Q96RU2 | hit rate 3% among 47,000
USP17 inh – human USP17-like deubiquitinase inhibition | A8MUK1 | purified USP17, Ub-rhodamine cleavage fluorescence, 3 h | inhibition, % at 50 µM | hit rate 6.5% among 47,000
USP8 block – human USP8 deubiquitinase inhibition; hit rate 4.2% among 47,000; AID 1645853; inhibition, % at 20 µM; purified USP8, Ub-rhodamine cleavage fluorescence, 30 min; P40818
A number is an active result; i = inactive; nt = not tested or not shown. Cut-off read from the data, not from the text of the source: active = inhibition above about 30%; inactive = the rest.

SMILES | USP10 block | USP30 block | USP28 inh | USP17 inh | USP8 block
COc1ccc(-c2noc(CCC3CCCC3)n2)cc1OC | i | i | i | i | i
Cc1nc(N2CCN(C/C=C/c3ccccc3)CC2)c2oc3ccccc3c2n1 | i | i | i | i | i
Cc1ccccc1-c1nnc(-c2ccc(C(=O)N(C)Cc3cccc(F)c3)cc2)o1 | i | 40 | i | i | i
CC1(C)Cc2c(c(N3CCOCC3)nc3sc4c(SCc5ccc(F)cc5)ncnc4c23)CO1 | i | i | i | i | i
CCOc1ccc2c(c1)c(=O)c(C(=O)c1ccc(C)cc1)cn2CC(=O)Nc1ccc(C)c(C)c1 | 66 | nt | nt | i | 92
Cc1sc(NC(=O)Cn2nnc3ccccc3c2=O)nc1-c1ccc2c(c1)CCN2C(=O)C(C)C | i | nt | nt | 56 | i
Cc1ccc2nc(N(CCCN(C)C)C(=O)COc3ccccc3)sc2c1 | i | 41 | i | 36 | i
O=C(Nc1nnc2n1CCCS2)c1ccc(Cl)cc1 | i | i | i | i | i
Cc1cc(C)c(NC(=O)Cc2c(C)nc3c(-c4ccccc4)c(C)nn3c2C)c(C)c1 | i | 35 | i | i | i
COc1ccc(-c2cc(-c3nnc4n3CCCCC4)n(-c3ccccc3)n2)cc1 | i | i | 60 | i | i
O=c1c2c(-c3ccccc3)csc2ncn1Cc1ccc2c(c1)OCO2 | i | i | 40 | i | i
COc1ccc(Cn2cccc(-c3nc(C4CC4)no3)c2=O)cc1F | i | i | 31 | i | i
O=C(Nc1ccccc1Cc1ccccc1)c1nc2n(n1)-c1ccccc1S(=O)(=O)N2 | 46 | i | i | i | 59
N#Cc1cc([N+](=O)[O-])ccc1N1CCN(c2ccc(O)cc2)CC1 | i | 35 | i | 32 | i
COc1cccc(NC(=O)Nc2ccc3nc4n(c(=O)c3c2)CCCC4)c1 | i | i | 55.2 | 33.9 | 49.9
O=C(CCc1nnc2n(Cc3ccccc3)c(=O)c3ccccc3n12)N1CCN(c2ccccn2)CC1 | i | 60 | i | 35 | i
COc1ccccc1CNc1ncc(C(=O)NCCC2=CCCCC2)c(C)n1 | i | i | i | i | i
O=C(CCCn1c(=O)[nH]c2ccc(Br)cc2c1=O)N1CCc2ccccc2C1 | i | 31 | i | i | i
CCS(=O)(=O)N1CCc2ccc(NS(=O)(=O)c3ccc(F)cc3F)cc2C1 | i | i | i | i | i
O=C(O)CC1(CC(=O)NCc2ccc(F)cc2)CCCCC1 | i | i | i | i | i
C/C=C/C=C/CCc1c(O)cc(CC=C(C)C)c(O)c1C=O | i | i | i | 45 | i
COc1ccc(OCC(=O)Nc2ccc(C)c(OCc3cc(=O)n4ccccc4n3)c2)cc1 | i | i | i | 50 | i
CCc1noc(-c2ccc(OCC(=O)Nc3ccc(C)cc3C)cc2)n1 | i | i | i | 51 | i
CCOC(=O)c1ccc(NC(=O)Cn2cnc3c(nc4n3CCCCC4)c2=O)cc1 | i | 49 | i | i | i
CCn1c(=O)c2nscc2n(CC(=O)NCc2ccccc2)c1=O | i | i | i | i | i
SMILES | USP10 block | USP30 block | USP28 inh | USP17 inh | USP8 block
COc1ccc(-c2cn3c(C)c(C(=O)Nc4cccc(C(C)=O)c4)sc3n2)cc1 | i | i | i | i | i
O=C(Nc1ccc2c(c1)OCCO2)C1CCC(Cn2cnc3ccccc3c2=O)CC1 (stereo not drawn) | 50.9 | i | 92.5 | i | i
CCOC(=O)N1CCN(C(=O)[C@H](C)NC(=O)c2cc3c(OC)c(OC)ccc3[nH]2)CC1 | i | i | i | i | i
Cc1ccccc1[C@H]1C[C@@H](O)[C@@H](O)[C@@H]1NC(=O)COc1ccccc1 | i | 39 | i | i | i
COc1ccc(S(=O)(=O)NCCC(=O)N2CCCC(c3nnc4ccccn34)C2)cc1 (stereo not drawn) | i | i | i | i | i
O=C(Cn1c(=O)c2ccccc2n(CC(=O)Nc2cc(Cl)cc(Cl)c2)c1=O)NCc1ccco1 | 35 | 40 | i | i | 50
COc1ccc(CCn2cnc3scc(-c4ccccc4)c3c2=O)cc1OC | i | i | i | i | i
CN(C)c1ccc(CNc2nn3c(-c4cccnc4)cnc3s2)cc1 | i | 90.6 | 66.8 | 62.7 | i
O=C(c1ccc(F)cc1)N1CCN(c2ncnc3c2nnn3Cc2ccccc2)CC1 | i | nt | nt | i | i
CCc1ccc(OCC(=O)NCc2csc(-c3ccc(OC)cc3)n2)cc1 | i | i | i | i | i
CCn1c(=O)c2nscc2n(CC(=O)Nc2ccc(C)cc2C)c1=O | i | i | i | i | i
CCn1cnc2c(-c3ccccc3)cn(CC(=O)NCc3ccc4c(c3)OCO4)c2c1=O | i | i | i | 50.6 | i
Cc1ccc(NC(=O)CC2C(=O)N(Cc3cccnc3)c3nc4ccccc4n32)c(C)c1 (stereo not drawn) | i | i | i | 39 | i
CCCCN(C)CCN1C(=O)C2C(C(=O)Nc3cccc(SC)c3)C3C=CC2(O3)C1C(=O)NC1CCCCC1 (stereo not drawn) | i | i | i | i | i
CCc1ccc(NC(=O)[C@H](C)NC(=O)C2CCN(C(=O)[C@H](CCSC)NC(=O)OC(C)(C)C)CC2)cc1 | i | i | i | i | i
O=c1[nH]c(-c2cccnc2)nc2c1CN(Cc1ccnc(N3CCCC3)n1)CC2 | i | i | i | i | i
Cc1ccccc1Cn1nnc2c(=O)n(Cc3nc(-c4ccccc4)no3)cnc21 | i | i | i | i | i
O=C(Cc1cccnc1)Nc1ccc(N2CCN(C3CCCC3)C2=O)nc1 | i | i | i | i | 37
O=C(OCC(=O)N1CCCCCC1)c1ccc2[nH]c3c(c2c1)CCCC3 | i | i | i | i | i
Cn1cc(S(=O)(=O)N2CCCC2)cc1C(=O)N1CCN(Cc2ccccc2)CC1 | i | i | i | i | i
Fc1cccc(-n2cc(-c3noc(-c4cccnc4)n3)nn2)c1 | i | 61 | i | 54 | 52
CN(Cc1ccc2c(c1)OCO2)C(=O)Cn1cnc2sc(-c3ccccc3)cc2c1=O | i | i | i | i | 55
CC(C)c1ccc(NC(=O)COC(=O)c2ccc3[nH]c4c(c3c2)CCCC4)cc1 | i | i | i | 58 | i
COCCN1C(=O)C2C(C(=O)Nc3ccc(Oc4ccccc4)cc3)C3C=CC2(O3)C1C(=O)NC1CCCCC1 (stereo not drawn) | i | i | i | i | i
COCCCNC(=O)c1ccc(N2CCOc3ccccc32)s1 | i | i | i | i | i
SMILES | USP10 block | USP30 block | USP28 inh | USP17 inh | USP8 block
CC(=O)Nc1ccc(CN2CCN(c3cnn4c(C5CC5)nnc4c3)CC2)cc1 | i | 33 | i | i | i
COc1ccc(S(=O)(=O)N2CCc3ccccc32)cc1C(=O)Nc1ccc2c(c1)NC(=O)C(C)O2 (stereo not drawn) | 35 | i | i | i | 71
c1ccc(Cn2cc(-c3noc(-c4cccnc4)n3)nn2)cc1 | i | i | i | i | i
O=c1cc(CN2CCc3ccccc32)cc[nH]1 | i | i | i | i | 33
Cc1ccc(NC(=O)CCc2nc(CSc3nnc(-c4cccc(C)c4)o3)no2)cc1 | i | i | i | i | i
Cc1ccc(NS(=O)(=O)c2cc(C(=O)Nc3ccc(CC#N)cc3)ccc2Cl)cc1 | i | i | i | i | i
O=C(Cn1cncc(C(=O)NC2CCCC2)c1=O)Nc1cccc(F)c1 | i | i | i | 82 | i
